# Screens deposited in PubChem BioAssay by National Center for Advancing Translational Sciences (NCATS).
# Lassa entry inh: blocks Lassa virus binding to or entry into cells | AID 540256 | Lassa virus pseudotype entry inhibition, cell reporter | actives 1.2% (n = 300,000) | Potency, µM (titrated, usually from 37.9 µM), inactives show at the highest dose activity change, negative = inhibition, hits mostly inhibitors; calls by dose curve; tested in HEK293 cells; further: potency means the concentration at half of the fitted maximal effect; on the % scale 0 is the no-effect control and ±100 the full control effect; nearly all actives have a fitted effect of over 50% in size
# HCMV inh: inhibitors of human cytomegalovirus. HFF cells, HCMV-luciferase reporter, 72 h; stronger effect = lower value. activity change, negative = inhibition, % at 57.5 µM. actives 4.5% (n = 410,000). AID 1259415; in the data active means activity change below about -60%; inconclusive means no clear call, values can overlap the other calls; inactive means above about -39%; further: on the % scale 0 is the no-effect control and ±100 the full control effect
#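 Steps: HFFs plated, 16 h 37C; compounds added; HCMV-luciferase added to MOI 1 PFU/cell; 72 h 37C; OneGlo reagent, 5 min room temperature; luminescence read, normalized to controls.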
# SARS PLP yeast: blocks SARS-CoV papain-like protease in a yeast assay | S. cerevisiae expressing SARS-CoV PLpro, growth rescue | Potency, µM (series often up to 32.9 µM), for the others: top-dose activity, positive = growth rescue, usual class: activators | actives 0.19% (n = 330,000) | AID 485353; calls by dose curve; further: potency means the concentration at half of the fitted maximal effect; 0% is about no effect; nearly all actives have a fitted effect of over 55% in size
# HCV inhibitor: inhibitors of hepatitis C virus infection; Huh7.5.1 HCVcc-Cre infection, luciferase reporter, 44 h; Potency, µM (top dose mostly 41.8 µM), for inactives: at the highest dose activity change, negative = inhibition, actives largely listed as inhibitors; actives 3.4% (n = 340,000); active means well fitted inhibition curve with a large enough effect; inconclusive means small, poorly fitted or top-dose-only effect, or another doubt; inactive means no such curve, though single readings can be large or run the other way; further: potency means the concentration at half of the fitted maximal effect; on the % scale 0 is the no-effect control and ±100 the full control effect
#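 Antiviral activity was scored by luciferase reporter output from cells infected with HCVcc-Cre (~0.5 moi) in presence of compound, 44 h infection period, cells seeded 1,000/well 4 h prior.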
# MARV entry inh: inhibitors of Marburg virus binding or cell entry. Marburg virus pseudotyped entry inhibition, cell reporter. Potency, µM (titrated, usually from 37.8 µM), for the others: at the top dose activity change, negative = inhibition, most hits filed as inhibitors. actives 1.8% (n = 300,000); calls by dose curve; tested in HEK293 cells; further: potency means the concentration at half of the fitted maximal effect; on the % scale 0 is the no-effect control and ±100 the full control effect
# FMDV inh: antivirals against foot and mouth disease virus; FMDV antiviral cell-based qHTS; Potency, µM (top dose mostly 57.9 µM), for inactives: at the highest dose activity change, negative = inhibition, usual class: inhibitors; actives 1.2% (n = 410,000); calls by dose curve; tested in HEK293T cells; further: read-out not given here; potency means the concentration at half of the fitted maximal effect; on the % scale 0 is the no-effect control and ±100 the full control effect; nearly all actives have a fitted effect of over 45% in size
# The depositor's hits bear a star; ? = inconclusive; . = no result given; + = active, no number; ! = a repeat was not active; [ ] = dose if it differs, or a comment. Only some compounds are listed: those with a hit (about 8% of all), similar ones and a draw of the others.
SMILES,Lassa entry inh,HCMV inh,SARS PLP yeast,HCV inhibitor,MARV entry inh,FMDV inh
Cc1ccccc1COc1ccc(/C(O)=C2\C(=O)C(=O)N(CCCn3ccnc3)[C@H]2c2ccco2)cc1,.,.,.,.,20.6%,.
COCCOc1cc(NC(=O)c2cccc(OC)c2)c(Cl)cc1Cl,-6.7%,-18.1,-0.6%,?,-19.4%[46.1 µM],-5.0%
COc1ccc(-c2c(C)nn3c4c(cnc23)C(=O)CC(c2ccc(C)cc2)C4)cc1 (stereo unspecified),-0.4%[46.1 µM],8.8,.,.,?,-0.1%
CCOc1ccc(NC(=O)c2ccc(NC(=O)c3ccccc3Br)cc2)cc1,6.1%,-16.0,0.2%,5.01µM*,?,1.0%
Fc1cccc(CNc2ncnc3cc(Cl)ccc23)c1F,.,?,-2.5%,7.08µM*,.,?
COC(=O)[C@H]1[C@H](C)[C@@]2(O)c3ccccc3N(C)[C@@]1(C)[C@H]2O,.,.,.,.,-24.9%[14.2 µM],.
CNC(=S)NNC(=O)COc1ccccc1C,5.1%,?,-8.2%,-3.2%,2.3%,.
Cc1cccnc1Nc1nc(-c2ccc(O)cc2)cs1,-29.4%,62.6,-24.0%,10µM*,?,.
Cc1ccc2c(c1)CN(C(=O)CC(c1ccccc1)c1ccco1)CC(C)O2 (stereo unspecified),.,.,.,.,.,-5.8%
CC(C)c1ccc(C(=O)Nc2cccnc2)cc1,?,52.1,-9.4%,-4.6%,3.98µM*,-12.4%
COc1ccccc1NC(=S)NC1CCCCCCCCCCC1,.,-61.3*,-0.2%,4.47µM*,0.4%,-12.5%
O=C(Nc1ccc(C(F)(F)F)cc1)N1CCC(N2CCCCC2)CC1,?,50.4,.,.,?,-13.4%
Cc1ccccc1C1(CC(=O)N2CCCC2c2nccs2)CC(=O)N(C2CCCC2)C1=O (stereo unspecified),.,.,.,.,.,48.8%
COc1ccc(Cc2noc(CN3CCN(C4CCc5ccccc5C4)CC3)n2)cc1OC (stereo unspecified),-27.0%,-35.9,-0.8%,?,?,20µM*
O=C(O)c1cn(-c2ccc(F)cc2)c2cc(Cl)c(F)cc2c1=O,-0.8%[46.1 µM],-60.9*,-6.7%,0.1%,0.8%[46.1 µM],-11.8%
COc1ccc(NC(=O)c2ccc(Cl)nc2)cc1S(=O)(=O)N1CCCCC1,-17.4%,-3.1,-0.7%,11.2µM*,?,?
Cc1ccc(S(=O)(=O)c2nc(S(=O)(=O)c3ccc(C)cc3)c(N3CCN(CCO)CC3)s2)cc1,.,-107.5*,2.7%,?,.,6.3%
CCN(CC)CCNC(=O)C1CCN(S(=O)(=O)c2c(C)noc2/C=C/c2ccccc2F)CC1,?,-77.7*!,-3.8%,5.62µM*,.,-2.0%
Cc1nc(-c2c(C(F)(F)F)noc2-c2ccc(O)cc2O)cs1,2.0%,-90.1*,-1.8%,?,-0.3%,?
C[C@@H](C(=O)Nc1ccc2ccccc2c1)[C@@H]1C[C@@]1(C)[C@@H](NC(=O)c1ccccc1)c1ccccc1,0.6%,14.9,-9.2%,4.1%[8.37 µM],-28.7%,1.3%
Cc1cccc(C(=O)Nc2cccc(C(=O)NC3CCCC3)c2)c1,.,-33.3,-1.5%,?,.,-21.3%
CC(=O)Nc1cccc(Oc2cc(C#N)c(C#N)cc2N2CCCCCC2)c1,-21.1%,-86.9*,-10.1%,?,?,?
COc1cc(C(=O)Nc2ccc(S(=O)(=O)N3CCc4ccccc43)cc2)cc(OC)c1OC,-19.3%,10.2,15.5%,14.1µM*,11.6µM*,2.0%
Cc1c(C(=O)N2CCC(C)CC2)c(S(=O)(=O)Nc2cccc(C(F)(F)F)c2)c(C)n1C,1.9%[46.1 µM],?,.,.,.,59.7%
CC(C)(C)n1cnc2cc(NC(=O)c3ccc(Cl)cc3)ccc21,?,4.2,1.3%,?,?,34.4%
SMILES,Lassa entry inh,HCMV inh,SARS PLP yeast,HCV inhibitor,MARV entry inh,FMDV inh
O=C(Nc1nc2c(F)c(F)c(F)cc2s1)c1ccco1,-21.1%[46.1 µM],73.4,-6.6%,1.8%,?,18.1%
O=C(CSc1nccn1Cc1ccccc1)NCc1ccco1,-5.8%[46.1 µM],45.9,.,.,.,39.3%
Cc1cccc(-c2nc3c4ccccc4n(Cc4cccc(Cl)c4)c(=O)n3n2)c1,13.9%[46.1 µM],?,.,.,.,15.0%
Cc1cccc(/C=N\NC(=O)c2ccc(Cl)cc2)c1O,11.2µM*,-101.2*,-2.2%,?,5.62µM*,-2.6%
Cc1c(C(=O)N2CCCCC2)c(S(=O)(=O)N2CCC(C)CC2)c(C)n1C,-13.1%[46.1 µM],+,11.1%,31.0%,?,4.2%
Cc1cccn2c(=O)cc(COc3cccc(NC(=O)c4ccccc4F)c3)nc12,5.1%[46.1 µM],-90.9*,.,.,.,-29.3%
CCCc1nc2oc3c(NCCCN(C)C)ncnc3c2c2c1CCCC2,?,-98.1*,1.5%,-76.9%,?,0.0%
Cc1ccc(-n2ncc3c(N4CCN(Cc5ccccc5)CC4)ncnc32)cc1Cl,4.9%[46.1 µM],-31.7,.,.,.,12.6µM*
CC(=O)Nc1ccc(/C=C/C(=O)c2ccc3c(c2)OCCO3)cc1,-24.9%,-13.4,2.1%,-12.3%,1.4%[46.1 µM],-28.2%
CC1=C(C(=O)Nc2ccccc2C)C(c2ccco2)n2ncnc2N1 (stereo unspecified),4.7%[46.1 µM],-5.9,.,.,.,-18.6%
CCc1ccc(NC(=O)CSc2nc3c([nH]c4ccccc43)c(=O)n2-c2ccc(C)cc2)cc1,?,-96.0*,.,.,.,0.0%
CCN(CC)c1ccc(NC(=S)NC(=O)c2cccs2)cc1,.,-100.9*,1.4%,12.6µM*,.,6.0%
COc1cc(Cn2c3ccc(NC(=O)CC(C)C(F)(F)F)cc3c(=O)n2C)ccc1F (stereo unspecified),.,-28.5,.,.,.,-2.6%
CCc1ccc(/C=C2\SC(=S)N(CCCC(=O)Nc3nccs3)C2=O)cc1,4.9%,-93.5*,-6.3%,13.0%,2.5%,13.8%
Cc1ccc(-c2cc(C(=O)N/N=C/c3c(C)nn(C)c3C)c3ccccc3n2)cc1C,?,18.7,1.8%,35.5µM*,?,-4.9%
C=CC[C@@H](CC(=O)N(CCO)Cc1ccccc1)C(=O)N[C@H](COC(=O)[C@@H](CC=C)Cc1ccc(F)cc1)c1ccccc1,.,24.2,1.0%,11.2µM*,.,?
COc1cnc(-c2ccccn2)nc1Oc1ccccc1,5.6%,-31.0,15.0%,-4.1%,?,-12.6%
COc1cnc(-c2ccccn2)nc1Sc1ccccc1,-20.0%,-99.5*,?,6.31µM*,?,0.0%
O=[N+]([O-])c1cccc(-c2ccc(/C=N/NC(=S)NCc3ccco3)o2)c1,-27.1%,-20.5,3.4%,?,?,-28.2%
O=C(CSc1ccc(-c2cccnc2)nn1)Nc1ccc(F)c(F)c1,-25.1%,-32.5,4.9%,?,-27.9%,?
COCCCNC(=O)CSc1nc(-c2ccc(OC)cc2)[nH]c1-c1ccc(OC)cc1,6.1%[46.1 µM],-112.5*,.,.,4.3%[46.1 µM],-6.7%
